Laboratory results from the supplement of paper PMC11732987, “Enantioselective OTUD7B fragment discovery through chemoproteomics screening and high-throughput optimisation” (Communications Chemistry, 2025).

Assays:
Assay in all cases: log2 ratio of Biotin-Ahx-Ub-VS probe labelling (fragment/DMSO); higher = less target engagement (more negative = stronger competition), active = hit call of the paper (q ≤ 0.05, log2 ratio ≤ -1)
Conditions in all cases: compound concentration: 200 uM; treatment time: 3 h
[1] = target: USP34 (UniProt Q70CQ2)
Sequence of USP34 (Q70CQ2 whole entry, the tested form may be a part): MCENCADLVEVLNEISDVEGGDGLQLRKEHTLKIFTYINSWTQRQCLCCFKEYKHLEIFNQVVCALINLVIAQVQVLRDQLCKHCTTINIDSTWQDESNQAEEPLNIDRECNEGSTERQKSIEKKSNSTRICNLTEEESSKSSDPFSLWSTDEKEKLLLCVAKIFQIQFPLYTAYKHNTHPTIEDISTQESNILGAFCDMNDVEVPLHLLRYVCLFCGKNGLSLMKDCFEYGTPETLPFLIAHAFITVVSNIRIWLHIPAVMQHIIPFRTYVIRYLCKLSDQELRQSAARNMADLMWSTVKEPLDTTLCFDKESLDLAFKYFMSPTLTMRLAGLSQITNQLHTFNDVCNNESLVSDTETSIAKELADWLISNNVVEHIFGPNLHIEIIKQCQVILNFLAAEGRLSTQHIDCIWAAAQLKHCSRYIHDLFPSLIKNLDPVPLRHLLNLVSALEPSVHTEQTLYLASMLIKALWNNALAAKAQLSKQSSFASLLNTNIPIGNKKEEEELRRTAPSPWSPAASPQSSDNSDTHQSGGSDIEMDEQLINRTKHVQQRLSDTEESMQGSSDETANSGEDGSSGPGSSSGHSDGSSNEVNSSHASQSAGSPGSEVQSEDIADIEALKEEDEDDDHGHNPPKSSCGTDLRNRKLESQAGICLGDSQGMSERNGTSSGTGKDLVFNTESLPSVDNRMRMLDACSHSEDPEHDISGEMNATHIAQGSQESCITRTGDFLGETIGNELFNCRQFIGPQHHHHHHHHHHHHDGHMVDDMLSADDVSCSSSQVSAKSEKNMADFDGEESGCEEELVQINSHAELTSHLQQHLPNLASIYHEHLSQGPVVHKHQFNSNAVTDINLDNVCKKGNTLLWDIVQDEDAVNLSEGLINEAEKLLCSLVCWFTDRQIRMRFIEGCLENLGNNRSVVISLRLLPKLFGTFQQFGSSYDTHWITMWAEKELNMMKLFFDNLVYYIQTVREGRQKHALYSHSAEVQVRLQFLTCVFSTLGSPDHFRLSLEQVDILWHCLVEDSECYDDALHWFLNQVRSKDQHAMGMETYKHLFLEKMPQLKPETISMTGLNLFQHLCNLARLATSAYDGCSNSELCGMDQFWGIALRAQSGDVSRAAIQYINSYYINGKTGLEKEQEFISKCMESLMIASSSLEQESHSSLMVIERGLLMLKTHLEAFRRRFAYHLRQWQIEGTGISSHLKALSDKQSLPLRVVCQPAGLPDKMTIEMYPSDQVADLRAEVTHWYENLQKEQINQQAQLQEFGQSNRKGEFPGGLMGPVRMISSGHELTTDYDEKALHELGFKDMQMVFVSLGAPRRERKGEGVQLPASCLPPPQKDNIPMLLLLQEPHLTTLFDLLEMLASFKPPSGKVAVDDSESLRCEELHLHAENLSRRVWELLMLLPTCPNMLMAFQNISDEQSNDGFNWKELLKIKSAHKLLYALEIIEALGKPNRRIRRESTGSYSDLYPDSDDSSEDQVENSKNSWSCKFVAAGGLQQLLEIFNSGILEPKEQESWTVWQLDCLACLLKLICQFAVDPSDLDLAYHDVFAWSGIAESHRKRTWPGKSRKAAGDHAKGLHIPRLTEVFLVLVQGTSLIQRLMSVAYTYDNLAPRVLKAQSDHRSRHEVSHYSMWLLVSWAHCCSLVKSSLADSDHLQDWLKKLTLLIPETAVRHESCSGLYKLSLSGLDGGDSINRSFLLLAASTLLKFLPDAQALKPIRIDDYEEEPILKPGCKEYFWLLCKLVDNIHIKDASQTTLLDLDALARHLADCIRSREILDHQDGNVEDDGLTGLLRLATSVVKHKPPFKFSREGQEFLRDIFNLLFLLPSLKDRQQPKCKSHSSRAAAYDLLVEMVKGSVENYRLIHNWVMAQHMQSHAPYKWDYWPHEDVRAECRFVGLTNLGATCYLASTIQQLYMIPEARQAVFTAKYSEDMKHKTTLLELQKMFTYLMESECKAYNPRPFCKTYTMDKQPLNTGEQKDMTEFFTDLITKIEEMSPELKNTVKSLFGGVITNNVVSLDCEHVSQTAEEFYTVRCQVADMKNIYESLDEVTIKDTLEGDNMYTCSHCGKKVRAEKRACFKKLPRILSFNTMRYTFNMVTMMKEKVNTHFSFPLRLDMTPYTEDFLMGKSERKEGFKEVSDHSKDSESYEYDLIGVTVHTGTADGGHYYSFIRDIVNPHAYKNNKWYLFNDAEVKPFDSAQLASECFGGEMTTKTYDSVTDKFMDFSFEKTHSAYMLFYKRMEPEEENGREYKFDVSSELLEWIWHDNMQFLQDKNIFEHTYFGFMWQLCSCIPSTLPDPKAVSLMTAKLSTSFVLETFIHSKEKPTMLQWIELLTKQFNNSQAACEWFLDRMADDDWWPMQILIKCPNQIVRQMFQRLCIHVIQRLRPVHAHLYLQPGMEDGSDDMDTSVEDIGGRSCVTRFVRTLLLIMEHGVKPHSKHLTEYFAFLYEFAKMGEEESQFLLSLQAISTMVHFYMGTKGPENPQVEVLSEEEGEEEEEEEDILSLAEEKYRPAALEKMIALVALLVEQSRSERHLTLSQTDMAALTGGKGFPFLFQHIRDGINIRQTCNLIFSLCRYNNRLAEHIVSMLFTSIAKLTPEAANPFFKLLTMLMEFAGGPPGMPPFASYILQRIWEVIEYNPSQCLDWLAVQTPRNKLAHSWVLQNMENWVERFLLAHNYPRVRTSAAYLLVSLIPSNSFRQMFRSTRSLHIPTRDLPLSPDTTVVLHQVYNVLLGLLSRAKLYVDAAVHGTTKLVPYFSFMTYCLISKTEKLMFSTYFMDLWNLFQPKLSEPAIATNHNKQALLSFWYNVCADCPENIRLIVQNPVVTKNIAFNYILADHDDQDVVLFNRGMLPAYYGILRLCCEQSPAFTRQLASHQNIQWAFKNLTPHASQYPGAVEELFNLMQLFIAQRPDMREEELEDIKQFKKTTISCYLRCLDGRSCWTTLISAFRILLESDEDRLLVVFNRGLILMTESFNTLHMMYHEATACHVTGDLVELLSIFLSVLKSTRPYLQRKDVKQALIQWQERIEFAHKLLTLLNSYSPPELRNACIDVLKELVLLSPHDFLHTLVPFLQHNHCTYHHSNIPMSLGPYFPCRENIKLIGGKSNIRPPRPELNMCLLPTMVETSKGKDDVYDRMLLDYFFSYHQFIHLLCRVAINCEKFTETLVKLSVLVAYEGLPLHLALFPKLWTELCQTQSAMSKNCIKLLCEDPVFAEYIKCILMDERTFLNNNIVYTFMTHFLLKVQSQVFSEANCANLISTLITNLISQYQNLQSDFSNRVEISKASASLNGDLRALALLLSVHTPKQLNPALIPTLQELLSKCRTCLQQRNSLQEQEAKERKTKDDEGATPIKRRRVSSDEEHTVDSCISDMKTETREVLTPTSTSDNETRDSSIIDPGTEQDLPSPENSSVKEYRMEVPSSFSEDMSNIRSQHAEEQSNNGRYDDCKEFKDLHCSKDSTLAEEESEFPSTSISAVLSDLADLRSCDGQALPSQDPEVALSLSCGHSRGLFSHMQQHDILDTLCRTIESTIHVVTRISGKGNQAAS
In short: (§1)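 Labelled DUBs from HEK293T lysate were NeutrAvidin-enriched, digested with LysC and trypsin, and run by diaPASEF LC-MS/MS. Before that, each 495 µg sample in Tris/CHAPS/IGEPAL buffer with protease inhibitors was treated in triplicate with fragment at 200 µM or vehicle for 3 h, then with Biotin-Ahx-Ub-VS at 0.5 µM final for 1 h. Values are average log2 ratios of fragment over vehicle by unpaired t-test, based on global-median-normalised Spectronaut label-free quantities from proteins with ≥2 unique peptides.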

[2] = target: T1, USP36 (UniProt Q9P275)
T1 sequence (whole entry): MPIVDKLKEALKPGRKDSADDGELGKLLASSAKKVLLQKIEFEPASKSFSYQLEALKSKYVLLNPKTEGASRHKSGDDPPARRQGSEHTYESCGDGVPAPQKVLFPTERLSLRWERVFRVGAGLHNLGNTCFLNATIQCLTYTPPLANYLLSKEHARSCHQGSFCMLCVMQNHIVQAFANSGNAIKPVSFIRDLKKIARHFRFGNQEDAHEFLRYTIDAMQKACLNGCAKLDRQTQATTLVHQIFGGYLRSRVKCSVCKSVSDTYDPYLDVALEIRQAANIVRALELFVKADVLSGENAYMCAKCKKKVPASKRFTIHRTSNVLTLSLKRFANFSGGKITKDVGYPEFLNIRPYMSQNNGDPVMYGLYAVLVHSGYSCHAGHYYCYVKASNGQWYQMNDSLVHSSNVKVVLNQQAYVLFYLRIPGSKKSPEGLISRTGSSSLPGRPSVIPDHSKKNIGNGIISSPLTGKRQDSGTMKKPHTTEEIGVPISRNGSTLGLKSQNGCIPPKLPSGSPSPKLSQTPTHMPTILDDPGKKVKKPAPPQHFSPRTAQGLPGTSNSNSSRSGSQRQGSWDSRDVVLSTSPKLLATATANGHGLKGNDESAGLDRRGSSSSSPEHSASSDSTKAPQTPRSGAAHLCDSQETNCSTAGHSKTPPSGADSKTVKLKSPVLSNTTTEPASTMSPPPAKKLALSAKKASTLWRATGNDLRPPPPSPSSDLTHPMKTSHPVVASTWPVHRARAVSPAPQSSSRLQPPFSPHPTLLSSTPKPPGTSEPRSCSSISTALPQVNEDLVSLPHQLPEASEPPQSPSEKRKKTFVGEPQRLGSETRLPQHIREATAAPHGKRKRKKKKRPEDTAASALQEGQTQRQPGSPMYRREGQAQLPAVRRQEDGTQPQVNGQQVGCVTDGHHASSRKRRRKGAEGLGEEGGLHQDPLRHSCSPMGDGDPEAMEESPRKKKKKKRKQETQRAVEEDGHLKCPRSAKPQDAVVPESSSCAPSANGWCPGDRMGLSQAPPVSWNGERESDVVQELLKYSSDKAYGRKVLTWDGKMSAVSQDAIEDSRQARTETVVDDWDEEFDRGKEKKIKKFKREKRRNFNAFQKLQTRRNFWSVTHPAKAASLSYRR
In short: as §1

[3] = target: T2, USP38 (UniProt Q8NB14)
T2 sequence (whole entry): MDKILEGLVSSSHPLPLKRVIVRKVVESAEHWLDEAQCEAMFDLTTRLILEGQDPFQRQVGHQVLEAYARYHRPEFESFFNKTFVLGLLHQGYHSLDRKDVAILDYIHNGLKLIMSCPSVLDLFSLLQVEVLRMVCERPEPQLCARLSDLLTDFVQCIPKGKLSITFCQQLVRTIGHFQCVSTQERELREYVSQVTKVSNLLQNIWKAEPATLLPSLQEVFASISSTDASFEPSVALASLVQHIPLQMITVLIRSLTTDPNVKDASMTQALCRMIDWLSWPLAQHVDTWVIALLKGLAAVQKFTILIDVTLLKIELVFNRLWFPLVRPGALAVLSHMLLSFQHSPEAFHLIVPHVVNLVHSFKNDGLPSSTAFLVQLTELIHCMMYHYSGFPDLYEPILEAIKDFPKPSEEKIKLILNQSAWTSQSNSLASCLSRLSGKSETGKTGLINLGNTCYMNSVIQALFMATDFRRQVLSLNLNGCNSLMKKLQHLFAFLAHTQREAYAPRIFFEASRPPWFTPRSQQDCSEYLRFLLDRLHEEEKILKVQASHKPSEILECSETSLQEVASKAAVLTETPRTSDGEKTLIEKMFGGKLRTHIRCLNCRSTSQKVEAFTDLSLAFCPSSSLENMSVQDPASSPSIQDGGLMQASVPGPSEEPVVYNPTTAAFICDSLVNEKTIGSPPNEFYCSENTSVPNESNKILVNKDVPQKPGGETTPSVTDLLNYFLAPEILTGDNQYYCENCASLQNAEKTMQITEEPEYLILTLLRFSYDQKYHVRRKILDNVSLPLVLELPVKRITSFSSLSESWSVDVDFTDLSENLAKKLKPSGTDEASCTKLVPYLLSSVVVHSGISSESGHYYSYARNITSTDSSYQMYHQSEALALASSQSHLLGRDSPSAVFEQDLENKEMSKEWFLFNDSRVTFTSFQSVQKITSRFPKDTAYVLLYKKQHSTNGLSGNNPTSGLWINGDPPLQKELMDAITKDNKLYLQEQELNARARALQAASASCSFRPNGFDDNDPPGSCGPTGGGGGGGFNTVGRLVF
In short: as §1

[4] = target: T3, USP39 (UniProt Q53GS9)
T3 sequence (whole entry): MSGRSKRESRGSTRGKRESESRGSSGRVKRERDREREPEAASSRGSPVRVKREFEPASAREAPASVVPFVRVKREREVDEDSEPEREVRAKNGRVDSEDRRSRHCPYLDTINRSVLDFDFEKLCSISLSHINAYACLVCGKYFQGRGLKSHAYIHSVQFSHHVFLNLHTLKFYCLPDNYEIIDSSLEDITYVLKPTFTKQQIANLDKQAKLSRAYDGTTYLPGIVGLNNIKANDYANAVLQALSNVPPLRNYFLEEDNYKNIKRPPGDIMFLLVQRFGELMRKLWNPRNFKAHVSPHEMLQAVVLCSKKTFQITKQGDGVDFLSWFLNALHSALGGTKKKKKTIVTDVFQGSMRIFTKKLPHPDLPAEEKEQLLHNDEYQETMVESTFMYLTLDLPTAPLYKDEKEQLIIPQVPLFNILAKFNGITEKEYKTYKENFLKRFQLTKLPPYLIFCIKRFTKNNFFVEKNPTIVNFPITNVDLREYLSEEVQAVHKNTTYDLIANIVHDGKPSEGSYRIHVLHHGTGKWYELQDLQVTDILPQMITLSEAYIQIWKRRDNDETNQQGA
In short: as §1

[5] = target: T4, USP4 (UniProt Q13107)
T4 sequence (whole entry): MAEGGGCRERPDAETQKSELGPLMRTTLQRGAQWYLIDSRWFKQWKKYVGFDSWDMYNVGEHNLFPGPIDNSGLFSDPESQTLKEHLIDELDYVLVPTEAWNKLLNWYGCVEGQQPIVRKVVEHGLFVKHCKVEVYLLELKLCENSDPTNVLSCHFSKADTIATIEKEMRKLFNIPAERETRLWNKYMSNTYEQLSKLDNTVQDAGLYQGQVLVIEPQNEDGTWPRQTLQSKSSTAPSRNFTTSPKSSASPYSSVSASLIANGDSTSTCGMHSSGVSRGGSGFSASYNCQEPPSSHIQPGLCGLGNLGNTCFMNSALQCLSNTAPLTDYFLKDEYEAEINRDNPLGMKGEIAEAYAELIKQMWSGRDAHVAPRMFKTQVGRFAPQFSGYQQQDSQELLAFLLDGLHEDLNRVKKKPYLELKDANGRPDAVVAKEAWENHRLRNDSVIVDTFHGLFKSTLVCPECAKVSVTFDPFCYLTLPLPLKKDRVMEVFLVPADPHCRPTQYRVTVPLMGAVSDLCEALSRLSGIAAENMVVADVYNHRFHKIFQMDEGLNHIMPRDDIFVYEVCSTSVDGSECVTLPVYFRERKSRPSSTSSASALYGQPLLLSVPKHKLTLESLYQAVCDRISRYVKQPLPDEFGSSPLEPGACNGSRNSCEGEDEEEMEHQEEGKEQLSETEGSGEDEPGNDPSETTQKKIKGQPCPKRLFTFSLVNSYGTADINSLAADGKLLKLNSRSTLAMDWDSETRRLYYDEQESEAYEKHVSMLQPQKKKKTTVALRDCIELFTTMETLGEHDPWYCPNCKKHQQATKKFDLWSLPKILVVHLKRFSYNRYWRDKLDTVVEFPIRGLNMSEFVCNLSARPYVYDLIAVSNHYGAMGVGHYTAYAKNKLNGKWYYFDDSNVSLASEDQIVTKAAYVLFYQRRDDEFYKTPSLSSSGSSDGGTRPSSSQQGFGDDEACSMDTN
In short: as §1

Measured: log2 ratio of Biotin-Ahx-Ub-VS probe labelling

O=C(CCl)NC1CCS(=O)(=O)c2ccccc21 (stereo not given)
inactive: [1] -0.0259 | [2] -0.0862 | [3] -0.432 | [4] -0.117 | [5] -0.0115
